In PubChem BioAssay AID588342 (National Center for Advancing Translational Sciences (NCATS), 2011):
The campaign covered roughly 360,000 compounds. About 25,000 (6.9%) were called active. About 9% were inconclusive and are not listed. What follows is part of a selection rich in actives, with near analogues and random picks from the rest. Values without a mark were called inactive. The call rests on the fitted dose curve; in most records, active means well fitted inhibition curve with a large enough effect; inconclusive means small, poorly fitted or top-dose-only effect; inactive means flat fitted curve, though single readings scatter.

Biological target: Luciferin 4-monooxygenase (Photinus pyralis) (UniProt P08659)
Assay: qHTS profiling assay for firefly luciferase inhibitor/activator using purifed enzyme and Km concentrations of substrates (counterscreen for miR-21 project); further: nearly all actives have a fitted effect of over 55% in size;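 on activity change, negative = inhibition: plate controls were vehicle for no effect and reference inhibitor for full effect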
Conditions: purified FLuc, luminescence inhibition; series mostly up to 57.5 µM; activity change, negative = inhibition: at the top concentration
In short: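 Purified P. pyralis luciferase, 10 nM final, with Km-level 10 uM D-luciferin and 10 uM ATP in 50 mM Tris acetate pH 7.5, 10 mM Mg acetate, 0.01% Tween-20, 0.05% BSA; 6-point qHTS titration about 60 µM downward; luminescence read.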
Potency means the concentration at half of the fitted maximal effect.

Sequence of Luciferin 4-monooxygenase (Photinus pyralis) (P08659 whole entry, looked up): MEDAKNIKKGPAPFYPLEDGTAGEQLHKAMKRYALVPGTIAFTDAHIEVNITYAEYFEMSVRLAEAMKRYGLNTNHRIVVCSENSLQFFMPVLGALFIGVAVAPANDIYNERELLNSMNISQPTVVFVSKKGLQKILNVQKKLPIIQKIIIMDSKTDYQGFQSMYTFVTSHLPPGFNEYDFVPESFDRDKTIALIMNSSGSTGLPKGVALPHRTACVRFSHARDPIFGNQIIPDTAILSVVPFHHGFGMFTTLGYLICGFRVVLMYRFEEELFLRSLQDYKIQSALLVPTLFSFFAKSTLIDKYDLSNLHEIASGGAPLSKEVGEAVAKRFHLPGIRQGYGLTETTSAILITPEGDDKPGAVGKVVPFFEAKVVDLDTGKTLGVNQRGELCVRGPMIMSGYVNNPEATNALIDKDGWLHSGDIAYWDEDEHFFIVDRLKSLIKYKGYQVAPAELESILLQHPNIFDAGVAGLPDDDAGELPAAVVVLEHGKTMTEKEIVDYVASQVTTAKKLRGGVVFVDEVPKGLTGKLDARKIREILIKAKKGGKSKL

SMILES	activity change, negative = inhibition [%]	Potency
Cc1ccc(C(=O)OCc2nc(N)nc(Nc3ccccc3C)n2)cc1	-0.428	
O=C(Nc1sc2c(c1-c1nc3ccccc3[nH]1)CCCC2)C1CC1	-7.46	
COc1ccc(Cl)cc1NC(=O)CN(C)C(=O)c1ccc2n[nH]nc2c1	4.74	
COc1ccc(C(CNC(=O)c2cc3c(s2)CCCC3)N2CCOCC2)cc1 (stereo not given)	0.96	
COc1ccccc1CNCc1ccc(C(=O)O)s1	2.57	
COc1ccc(-c2onc(C)c2C)cc1S(=O)(=O)NCCc1ccccc1	-11.2	
CCn1nnnc1SCC(=O)c1ccc(C)cc1C		6.75 µM (active)
O=C(NC(=O)c1ccccc1)Nc1ccccc1O		1.9 µM (active)
CCC(C(=O)Nc1cc(OC)ccc1OC)n1c(=O)c(C(F)(F)F)nc2ccccc21 (stereo not given)	-0.546	
Cc1cccc(NC(=O)/C(=C\c2ccco2)NC(=O)c2ccccc2)c1	-10.3	
CCN(CC)c1ccc(C(=O)N/N=C/c2ccc(N3CCOCC3)cc2)cc1	-6.56	
CC(NC(=O)COC(=O)c1cc(=O)[nH]c2ccccc12)c1ccccc1 (stereo not given)	-7.16	
COc1ccc(/C(C)=N\NC(=O)c2ccc(-c3ccccc3)cc2)c(F)c1	1.48	
Cc1cc(=O)[nH]c(Nc2cccc(Br)c2)n1	-3.47	
Nc1ccc(S(=O)(=O)Nc2nccc(/C=C/c3ccc(Br)s3)n2)cc1	-10.2	
Cc1ccc(NC(=O)c2cnc(SCC(=O)NCC3CCCO3)n(C)c2=O)cc1 (stereo not given)		9.53 µM (active)
O=S(=O)(NCc1ccco1)c1cnc(Cl)c(Cl)c1	-0.879	
Cc1cccc(N2CCN(C(=O)CCn3c(=O)c4cccn4c4cccnc43)CC2C)c1 (stereo not given)	1.02	
COc1ccc(C(=O)NCC(=O)N/N=C/c2cccnc2)cc1	2.39	
COC(=O)[C@]1(C)CCC[C@@]2(C)C3CC[C@]4(OC(C)=O)C[C@@]3(CCC21)CC4=NO (stereo not given in full)	0.455	
O=C(c1cnn(-c2ccc(Cl)cc2)c1)c1ccccc1O		2.13 µM (active)
CCCc1ccc(OCc2ccc(C(=O)N/N=C/c3cccc([N+](=O)[O-])c3)o2)c(OC)c1	0.233	
O=C(COc1cccc(-n2cnnn2)c1)NCCC1=CCCCC1	-0.634	
O=C(Cn1ncc(N2CCCC2)c(Br)c1=O)c1ccc(Cl)cc1		19 µM (active)
O=C(Nc1cccnc1)c1noc2c1CCCCC2		7.57 µM (active)
COc1cc(OC)c(NC(=O)c2cc(S(=O)(=O)N3CCCC3)cn2C)cc1Cl	-6.55	
Cc1nc(Cl)c(C#N)c2c1CCCC2	-0.445	
N#Cc1nc(Cc2ccccc2)oc1NCCc1ccccc1		16.9 µM (active)

SMILES	activity change, negative = inhibition [%]	Potency
CCC1CCCCN1C(=O)Cn1c(=O)n(CCCCCC(=O)NCc2ccccc2)c(=O)c2sccc21 (stereo not given)	-16.2	
Cc1cccc(-n2cc(CN3CCN(C(=O)c4ncn[nH]4)CC3)c(-c3cccc(F)c3)n2)c1		13.5 µM (active)
Cc1cccc(C)c1-n1ncc(C(=O)NCCCN2CCCCC2)c1C1CCN(C(=O)OC(C)(C)C)CC1	-1.11	
COc1cccc(/C=C/C(=O)OCC(=O)N2CCN(c3ccccc3)CC2)c1	-1.28	
COc1ccc(CNC(=O)CSc2n[nH]c(-c3ccc(F)cc3)n2)cc1	-15.8	
COc1cc2c(cc1OC)C(COc1ccc(F)cc1)N(C(=O)c1ccccc1F)CC2 (stereo not given)	-12.9	
C/C(=N\Nc1ccc(S(N)(=O)=O)cc1[N+](=O)[O-])c1cccs1	0.692	
CC(C)c1ccc(NC(=O)c2cc(S(=O)(=O)N3CCc4ccccc4C3)ccc2F)cc1	-4.07	
COc1ccccc1C(=O)NCCn1cc(SCc2ccccc2Cl)c2ccccc21	-1.75	
CCOc1ccc(NCCC(=O)c2ccc3c(c2)OCO3)cc1		21.3 µM (active)
CCn1c(CNC(=O)c2ccco2)nnc1SCC(=O)Nc1cccc(F)c1	4.49	
COc1cc2ccccc2cc1C(=O)N(CCN(C)C)c1nc2c(F)cccc2s1	-0.155	
Cc1cccc(NC(c2cccc(F)c2)c2ccc3ccc(C)nc3c2O)n1 (stereo not given)	-0.966	
Cc1c(NS(=O)(=O)c2ccc(Cl)cc2)c(=O)n(-c2ccccc2)n1C	5.5	
COc1ccc(NC(=O)CN(C)C(=O)c2cc(-c3ccc(C)o3)nc3ccccc23)cc1		3.38 µM (active)
CC(C)Oc1ccc(S(=O)(=O)N2CCOCC2)cc1NC(=O)C1CCCC1	0.0682	
Cc1ccc(-c2noc(-c3ccccc3C(=O)NCC3CCCO3)n2)cc1 (stereo not given)		4.78 µM (active)
Cc1cccc(NC(=O)CSc2nc3c([nH]c4ccccc43)c(=O)n2-c2cc(C)cc(C)c2)c1	3.56	
CCc1ccc(S(=O)(=O)n2ccnc2)cc1	-10.1	
CCc1ccc(NC(=O)CN2C(=O)C(c3ccccc3)=NC23CCCCCC3)cc1	-7.02	
COc1ccccc1NC(=O)c1cc(C2CC2)nc2c1c(C)nn2-c1ccc(C)cc1	2.95	
O=[N+]([O-])c1ccc(NCCCO)c(C(F)(F)F)c1	2.46	
CN1CCN(S(=O)(=O)c2cccc(C(=O)O)c2)CC1	-0.781	
Cc1ccc(CN2CCC(CNC(=O)c3cnn(-c4ccc(C)cc4)c3C3CCN(C(=O)OC(C)(C)C)CC3)CC2)cc1	-2.42	
CCOC(=O)CCNC(=O)N1CCCC(C(=O)c2ccccc2SC)C1 (stereo not given)	-2.33	
N#CCN(C(=O)COC(=O)C1CC2CCCC(C1)C2=O)c1ccccc1 (stereo not given)	0.412	
Cc1cccc(NC(=O)CSc2nc3c(c(=O)[nH]2)CCCC3)c1C	1.26	
